Source: the supplement of paper PMC7366291
Where a name gives a salt, the structure may show the parent alone. ± gives the standard deviation or the standard deviation of the averaged measurements.

Experiments:
Conditions in all cases: 25 µM; exposure: 24-48 hpf
[1] = system: Danio rerio Tg(wt1b:EGFP) embryo, pronephros; experiment: glomerular separation, fold change vs DMSO control; higher = glomeruli further apart (abnormal)
How it was run: (§1)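 Every feature is expressed as a fold change relative to the averaged DMSO-treated embryos of the same day. The exposure ran from 24 to 48 hpf at 28.5°C, with dechorionated Tg(wt1b:EGFP) zebrafish embryos in HEPES-buffered E3 containing 0.003% PTU, 0.5% DMSO and 25 μM compound. Dorsal pronephros images taken in agarose-filled 96-well plates were reduced to maximum projections, on which 16 reference points were set by hand in Fiji for a macro to compute distances and angles. Values more than 2 SD from the feature mean were not used.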

[2] = system: Danio rerio Tg(wt1b:EGFP) embryo, pronephros; experiment: glomerular width (mean of left and right), fold change vs DMSO control; higher = wider glomerulus
How it was run: as §1

[3] = system: Danio rerio Tg(wt1b:EGFP) embryo, pronephros; experiment: fraction of imaged embryos annotated as normal kidney; higher = less nephrotoxic; extreme values may be limits of the assay
How it was run: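 Embryos of the Tg(wt1b:EGFP) zebrafish line were dechorionated and held in 12-well plates with 25 μM compound in 0.5% DMSO and 5 mM HEPES-buffered E3 containing 0.003% PTU, from 24 to 48 hpf at 28.5°C. Larvae were then anaesthetised with tricaine, set dorsal side up in agarose-filled 96-well plates, and their pronephroi imaged by widefield fluorescence at 470 nm over 10 z-slices. Each value is the fraction of embryos per treatment placed in the normal-kidney category after manual annotation of maximum projections.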

[4] = system: Danio rerio Tg(wt1b:EGFP) embryo, pronephros; experiment: pronephric angle neck segment to proximal convoluted tubule (mean of left and right), fold change vs DMSO control; higher = larger pronephric angle
How it was run: as §1

Structure (SMILES) | glomerular separation [1] | glomerular width [2] | fraction of imaged embryos annotated as normal kidney [3] | pronephric angle neck segment [4]
CN1C[C@H](C(=O)N[C@]2(C)O[C@@]3(O)[C@@H]4CCCN4C(=O)[C@H](Cc4ccccc4)N3C2=O)C[C@@H]2c3cccc4[nH]cc(c34)C[C@H]21 [Dihydroergotamine tartrate] | 1.15 ± 0.56 | 1.0661 ± 0.00016 | 0.833 | 0.948 ± 0.015
C[C@@H]1CN([C@H]2CC[C@](C#N)(c3ccc(F)cc3)CC2)CC[C@]1(C(=O)O)c1ccccc1 [Levocabastine hydrochloride] | 1.19 ± 0.32 | 1.06 ± 0.034 | 0.917 | 0.959 ± 0.011
C[C@]12COC(=O)C[C@@H]1CC[C@@H]1[C@@H]2CC[C@@]2(C)[C@H]1CC[C@]2(C)O [Oxandrolone] | 0.832 ± 0.35 | 1.1 ± 0.05 | 0.917 | 1.01 ± 0.036
CC(O)(CS(=O)(=O)c1ccc(F)cc1)C(=O)Nc1ccc(C#N)c(C(F)(F)F)c1 (stereo unspecified) [Bicalutamide] | 1.14 ± 0.56 | 1.04 ± 0.023 | 0.75 | 0.971 ± 0.002
CN(C)C(=O)Oc1ccc[n+](C)c1 [Pyridostigmine iodide] | 1.26 ± 0.35 | 0.982 ± 0.096 | 0.917 | 1.03 ± 0.013
O=C(NCNC(=O)NC1C(=O)NC(=O)N1CO)NC1C(=O)NC(=O)N1CO (stereo unspecified) [Imidurea] | 0.876 ± 0.2 | 1.008 ± 0.01 | 0.833 | 1.058 ± 0.0052
c1ccc2c(c1)Nc1ccccc1S2 [Phenothiazine] | 1.35 ± 0.6 | 0.851 ± 0.062 | 0.75 | 1.101 ± 0.002
C[C@@H]1CC[C@H]2[C@@H](C)C(=O)O[C@@H]3O[C@@]4(C)CC[C@@H]1[C@]32OO4 [Artemisinin] | 0.996 ± 0.38 | 0.9517 ± 0.0011 | 1 | 1.05 ± 0.054
N[C@@H]1C[C@H]1c1ccccc1 [Tranylcypromine hydrochloride] | 1.03 ± 0.28 | 1.021 ± 0.0055 | 0.727 | 1.01 ± 0.038
CCN(CC)C(C)C(=O)c1ccccc1 (stereo unspecified) [Amfepramone hydrochloride] | 0.872 ± 0.24 | 0.97173 ± 0.00026 | 0.917 | 1.01 ± 0.0072
C#C[C@]1(O)CC[C@H]2[C@@H]3CCC4=CC(=O)CC[C@]4(C)[C@H]3CC[C@@]21C [Ethisterone] | 0.918 ± 0.23 | 1.06 ± 0.071 | 0.909 | 1.065 ± 0.002
CC(C)(C)NCC(O)c1ccccc1Cl (stereo unspecified) [Tulobuterol] | 1.02 ± 0.37 | 0.9779 ± 0.007 | 0.917 | 1.01 ± 0.039
C[N+]1([O-])[C@@H]2C[C@@H](OC(=O)[C@H](CO)c3ccccc3)C[C@H]1[C@@H]1O[C@@H]12 (stereo partly specified) [Scopolamin-N-oxide hydrobromide] | 0.883 ± 0.35 | 1.03 ± 0.018 | 0.909 | 0.9285 ± 0.0031
O=[N+]([O-])O[C@H]1CO[C@H]2[C@@H]1OC[C@H]2O[N+](=O)[O-] [Isosorbide dinitrate] | 1.15 ± 0.34 | 0.9189 ± 0.0074 | 0.833 | 1.02 ± 0.024
C[N+]12CCC(CC1)C(OC(=O)C(O)(c1ccccc1)c1ccccc1)C2 (stereo unspecified) [Clidinium bromide] | 0.83 ± 0.32 | 0.982 ± 0.1 | 0.917 | 0.967 ± 0.022
CC(C)c1c(CN(C)C(C)Cc2ccccc2)n(C)n(-c2ccccc2)c1=O (stereo unspecified) [Famprofazone] | 0.985 ± 0.39 | 0.985 ± 0.031 | 0.917 | 1.084 ± 0.0087
CCNCC(O)c1cccc(O)c1 (stereo unspecified) [Etilefrine hydrochloride] | 0.79 ± 0.23 | 0.9277 ± 0.0022 | 0.833 | 0.951 ± 0.051
C=C1CC[C@@]2(O)[C@H]3Cc4ccc(O)c5c4[C@@]2(CCN3CC2CC2)[C@H]1O5 [Nalmefene hydrochloride] | 0.938 ± 0.31 | 1.016 ± 0.01 | 0.75 | 1.007 ± 0.0021
COc1ccc(C(=O)N2CCCC2=O)cc1 [Aniracetam] | 0.837 ± 0.17 | 1.06 ± 0.052 | 0.75 | 1.02 ± 0.019
CC(=O)[C@H]1CC[C@H]2[C@@H]3CC[C@H]4C[C@H](O)CC[C@]4(C)[C@H]3C(=O)C[C@]12C [Alfaxalone] | 0.896 ± 0.36 | 0.957 ± 0.0043 | 0.583 | 1.02 ± 0.027
C[C@]12Cc3c[nH]nc3C[C@@H]1CC[C@@H]1[C@@H]2CC[C@@]2(C)[C@H]1CC[C@]2(C)O [Stanozolol] | 1.31 ± 0.44 | 1.03 ± 0.076 | 0.75 | 1.01 ± 0.085
C[C@@H]1O[C@@H](O[C@@H]2C=C3CC[C@@H]4[C@H](CC[C@]5(C)[C@@H](c6ccc(=O)oc6)CC[C@]45O)[C@@]3(C)CC2)[C@H](O)[C@H](O)[C@H]1O [Proscillaridin A] | 3.66 ± 1.1 | 0.716 ± 0.029 | 0 | 1.2604 ± 0.00066
CN1[C@@H]2CC[C@H]1C[C@@H](OC1c3ccccc3CCc3ccccc31)C2 [Deptropine citrate] | 0.934 ± 0.35 | 0.947 ± 0.035 | 1 | 0.939 ± 0.061
c1ccc2c(c1)OCC(C1=NCCN1)O2 (stereo unspecified) [Idazoxan hydrochloride] | 0.851 ± 0.4 | 0.99138 ± 0.00087 | 0.833 | 1.02 ± 0.021
